Compounds with a hit are over-represented: about 9.4% of the library has one in this group of screens.
AMA1-RON2 inh: disrupts binding of P. falciparum AMA1 to RON2. AlphaScreen AMA1-biotinylated RON2 peptide binding. Potency, µM (doses to about 58.2 µM), actives largely listed as inhibitors. 360,000 compounds, 0.2% hits. AID 720542; further: nearly all actives have a fitted effect of over 45% in size
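AMA1 (3D7) with his tag at 25 nM final met compounds first, then biotinylated RON2 peptide at 25 nM; detection used donor plus acceptor beads, 10 µg/mL apiece, read by AlphaScreen after 30 min at room temperature.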
SARS PLpro yeast: blocks SARS-CoV papain-like protease in a yeast assay | Potency, µM (top dose mostly 32.9 µM), hits mostly activators | AID 485353 | 330,000 compounds, 0.19% hits | S. cerevisiae expressing SARS-CoV PLpro, growth rescue; calls by dose curve; further: nearly all actives have a fitted effect of over 55% in size
Pf growth 48h: P. falciparum growth inhibition at 48 hours (one generation); P. falciparum luciferase growth in erythrocytes, 48 h; Potency, µM (titrated, usually from 28.7 µM), most hits filed as inhibitors; 310,000 compounds, 5.9% hits
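Erythrocytes infected with P. falciparum carrying an integrated firefly luciferase reporter (2% hematocrit, 0.1% parasitemia final) were exposed to compounds in RPMI 1640 with 0.5% Albumax at 37 C, 5% CO2. Growth inhibition was scored as reduced luminescence.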
Pf growth 96h: inhibits malaria parasite growth, 96 h. P. falciparum luciferase reporter growth, 96 h. Potency, µM (top dose mostly 28.7 µM), most hits filed as inhibitors. 320,000 compounds, 6.9% hits. AID 504834
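Luminescence readout: decreased luciferase signal marks inhibited growth of reporter-expressing P. falciparum in infected red cells (2% hematocrit, 0.05% parasitemia final), exposed to compound two generations (96 h, 37 C, 5% CO2).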
Of the large screens only hits and unclear results are named; the others gave an inactive call; ! = repeats disagree. Unless noted, the call rests on the fitted dose curve; in most records, active means well fitted curve in the direction sought with a large enough effect; inconclusive means small, poorly fitted or top-dose-only effect, or another doubt; inactive means no such curve, though single readings can be large; an effect the other way counts as inactive or inconclusive.

COc1ccc(S(=O)(=O)Oc2c(OC)cc(C(=S)N3CCOCC3)cc2OC)cc1	Pf growth 96h inconclusive
COc1ccc(-n2nc(C(=O)NCC(=O)Nc3ccccn3)c3ccccc3c2=O)cc1Cl	Pf growth 96h 9.3µM
CSc1nc(NCCCO)c2c3c(sc2n1)CN(C)CC3	Pf growth 48h inconclusive, Pf growth 96h 5.2µM
Cc1ccc(N=Cc2cc3c(cc2[N+](=O)[O-])OCO3)cc1[N+](=O)[O-]	none (no result: SARS PLpro yeast, Pf growth 48h, Pf growth 96h)
NC(=O)CSc1nnc(-c2cccc(S(=O)(=O)N3CCOCC3)c2)n1C1CCCCCC1	Pf growth 96h inconclusive (no result: Pf growth 48h)
O=C(NCC(c1ccc(F)cc1)N1CCOCC1)c1ccc(Br)o1 (stereo not drawn)	Pf growth 96h inconclusive
CCOc1ccccc1C(=O)N(C)CC(=O)Nc1ccc(OC)cc1	none
Cc1ccc(C)c(S(=O)(=O)N2CCN(c3nc(-c4cccnc4)nc4ccccc34)CC2)c1	Pf growth 48h 3.29µM, Pf growth 96h inconclusive
COc1ccc(Cl)cc1Nc1nc(-c2sc(NC(=O)CC(C)C)nc2C)cs1	Pf growth 48h 10µM, Pf growth 96h 9.3µM
COC(=O)C1=C(C)NC(=O)NC1c1ccc2ccccc2c1 (stereo not drawn)	Pf growth 48h inconclusive, Pf growth 96h 10µM
CCS(=O)(=O)Nc1cccc(C2=NN(S(=O)(=O)c3ccc(F)cc3)C(c3cccs3)C2)c1 (stereo not drawn)	Pf growth 48h inconclusive, Pf growth 96h 8.28µM
Cc1ccc(-c2nn(-c3ccccc3)cc2NC(=O)c2ccccc2)cc1	AMA1-RON2 inh inconclusive
CCc1ccc(N(CC(=O)NC(C)(C)C)C(=O)CNC(=O)c2cccs2)cc1	Pf growth 48h inconclusive
COc1ccc(NC(=O)/C(Cl)=C(/Cl)S(=O)Cc2ccccc2)cn1 (stereo not drawn)	Pf growth 48h 15µM (no result: Pf growth 96h)
O=C(c1ccccc1)c1nc2ccccc2n(CCCn2c(=O)c(C(=O)c3ccccc3)nc3ccccc32)c1=O	Pf growth 48h 3.7µM, Pf growth 96h inconclusive
CCC(NC(=O)c1ccccc1NC(=O)c1ccccc1)C(=O)OC (stereo not drawn)	Pf growth 48h 2.1µM
CCOC(=O)CN1CC23C=CC(O2)C(C(=O)NCc2ccc(C)cc2)C3C1=O (stereo not drawn)	Pf growth 96h 10µM (no result: Pf growth 48h)
COc1ccc(C(=O)/C=C2/Sc3cc4c(cc3N2C)OCO4)cc1	Pf growth 96h 2.1µM
Cc1csc2nc(COC(=O)c3ccc(Cl)c([N+](=O)[O-])c3)cc(=O)n12	none
O=C(CCl)N1c2ccccc2CCc2ccccc21	Pf growth 48h 10µM, Pf growth 96h inconclusive (no result: AMA1-RON2 inh)
Cc1ccc(C)c(N2CCN(C(=O)c3ccc(Cn4c(=S)[nH]c5ccc(N6CCOCC6)cc5c4=O)cc3)CC2)c1	Pf growth 48h 2.62µM, Pf growth 96h 4.15µM
COc1cccc(-c2csc(N3CCN(CC(=O)Nc4ccc5c(c4)OCO5)CC3)n2)c1	Pf growth 48h inconclusive, Pf growth 96h inconclusive
COc1cccc(N2CC(C(=O)Nc3nnc(SCCC4OCCO4)s3)CC2=O)c1 (stereo not drawn)	Pf growth 96h 9.3µM
Cc1cccc2sc(NC(=O)C3CCN(S(=O)(=O)c4cc([N+](=O)[O-])ccc4Cl)CC3)nc12	AMA1-RON2 inh inconclusive, Pf growth 96h inconclusive
CC1CCN(S(=O)(=O)c2ccc(C(=O)Nc3nnc(-c4ccco4)o3)cc2)CC1	Pf growth 48h inconclusive, Pf growth 96h 14.7µM
Cc1nn(C)c(C)c1/C=C1/SC(=S)NC1=O	none (no result: Pf growth 48h)
Cc1ccc(N(Cc2ccccc2)C(=O)c2cc(S(=O)(=O)N3CCOCC3)ccc2N2CCCC2)cc1	AMA1-RON2 inh inconclusive, Pf growth 48h 2.62µM, Pf growth 96h inconclusive
CCCC[C@@H]1C[C@H]1[C@@H](NC(=O)c1cccs1)c1ccc(C(F)(F)F)cc1	none (no result: SARS PLpro yeast, Pf growth 48h, Pf growth 96h)
Cc1ccc(C(=O)NNC(=O)c2ccc(NC(=O)C(C)(C)C)cc2)cc1	Pf growth 96h 14.7µM
COc1cc(-c2noc(C)c2C#CC2(O)CCCCC2)cc(OC)c1OC	Pf growth 48h inconclusive, Pf growth 96h inconclusive
Cc1nc(C)c(C(=O)OCC(=O)N(C)c2ccccc2)s1	none
COc1ccc(C2SCCN2S(=O)(=O)c2ccc(NC(C)=O)cc2)cc1 (stereo not drawn)	Pf growth 48h inconclusive (no result: Pf growth 96h)
CN1/C(=C\C(=O)CSc2nnc(N)s2)C(C)(C)c2ccccc21	none
O=C(NC1CCCN(Cc2ccc(Cl)cc2)C1)c1c(F)ccc(F)c1F (stereo not drawn)	SARS PLpro yeast inconclusive, Pf growth 96h 4.65µM
CC/C(=N\NC(=S)Nc1cccc(C)c1)c1ccccc1	Pf growth 48h 9.28µM, Pf growth 96h inconclusive
O=C(CCCNC(=O)c1ccc(Cl)cc1)Nc1ncccc1O	Pf growth 48h inconclusive, Pf growth 96h 8.3µM
CCN(CC)CCN1c2ccccc2Sc2ccc3ccccc3c21	Pf growth 48h 8.28µM, Pf growth 96h inconclusive
CC1(OC(=O)C2CCCC2)C(=O)C=C2C=C(c3ccsc3)N(Cc3ccco3)C=C2C1=O (stereo not drawn)	Pf growth 48h 12µM, Pf growth 96h 13µM
O=C(NCCN1CCC(n2c(=O)[nH]c3ccccc32)CC1)c1cccc2c1-c1ccccc1C2=O	none (no result: SARS PLpro yeast, Pf growth 48h, Pf growth 96h)
CCN(CC)S(=O)(=O)c1ccc(C(=O)/C=C/c2ccc(-c3ccc([N+](=O)[O-])cc3)o2)cc1	none
COC(=O)c1cn(NC(=O)c2cc([N+](=O)[O-])ccc2F)c(=O)c2ccccc12	none
COc1ccc(C(C(=O)NCC2CCCO2)N(C(=O)c2snc(C(N)=O)c2N)c2ccccc2)cc1OC (stereo not drawn)	Pf growth 48h inconclusive, Pf growth 96h inconclusive
Fc1ccccc1-c1nc2ccccc2[nH]1	Pf growth 96h 13µM
CCOC(=O)N1CCC(NC(=O)c2ccc3c(c2)N(C)CCS3)CC1	Pf growth 48h 11.7µM, Pf growth 96h inconclusive
O=C(Nc1ccc(NC(=O)c2cccs2)cc1)c1ccc(Br)o1	none (no result: Pf growth 48h)
Cc1cccc(CCNC(=O)C2CCN(S(=O)(=O)c3cccc4cccnc34)CC2)c1	none
COc1ccc(N2CCN(C(c3cccs3)C(C)NC(=O)C(=O)N3CCOCC3)CC2)cc1 (stereo not drawn)	Pf growth 48h inconclusive
COc1ccccc1NC(=O)CN(C)S(=O)(=O)c1cc(C)ccc1OC	none (no result: Pf growth 48h)
CCN(CC)S(=O)(=O)c1ccc(N2CCOCC2)c(NS(=O)(=O)c2ccc(C(C)C)cc2)c1	Pf growth 48h 2.9µM, Pf growth 96h 1.5µM
Cc1c(Cl)c([N+](=O)[O-])nn1CC(=O)NCc1ccco1	Pf growth 96h 1.5µM
COc1ccc(C(=O)NCC2CCCN2S(=O)(=O)c2ccccc2)cc1OC (stereo not drawn)	none (no result: SARS PLpro yeast, Pf growth 48h, Pf growth 96h)
CC1Oc2ccccc2C=C1/C=N/NC(=O)c1ccccc1O (stereo not drawn)	Pf growth 48h 3.7µM, Pf growth 96h inconclusive
O=CN1CCC(=O)N(Cc2ccccc2)c2ccccc21	none (no result: Pf growth 96h)
O=C(c1ccccc1)N1CCN(CC(O)COc2ccc(Br)cc2)CC1 (stereo not drawn)	Pf growth 96h 9.28µM
COc1ccc(-c2c[n+]3c(n2-c2c(C)n(C)n(-c4ccccc4)c2=O)CCCCC3)cc1	Pf growth 48h inconclusive
CCOc1cc(CNc2ccc(N3CCN(C(C)=O)CC3)cc2)cc(Br)c1OC	AMA1-RON2 inh inconclusive, Pf growth 48h inconclusive, Pf growth 96h inconclusive
Cc1ccc(S(=O)(=O)N2CCOCC2)cc1C(=O)OCC(=O)N(Cc1ccccc1)C(C)C	Pf growth 48h 14.7µM, Pf growth 96h inconclusive
CCOc1cc(CNc2ccc(N3CCCCC3)cc2)cc(Br)c1OCC(=O)NC(C)(C)C	AMA1-RON2 inh 20µM, Pf growth 48h inconclusive, Pf growth 96h 13µM
Cc1cccc2c1[nH]c1nc(N/N=C\c3ccco3)nnc12	none (no result: AMA1-RON2 inh)
S=C(N/N=C/c1cccs1)NC1CC2CCC1C2 (stereo not drawn)	Pf growth 48h inconclusive, Pf growth 96h 10µM
CSc1ccccc1C(=O)N1CCC(CCC(=O)NC2CC2)CC1	none
CC(=O)OC[C@]12CCC(C)=C[C@H]1O[C@@H]1[C@H](O)[C@@H](OC(C)=O)[C@@]2(C)[C@]12CO2	Pf growth 48h 0.0033µM, Pf growth 96h inconclusive
CCOC(=O)C1(CCOc2ccccc2)CCN(Cc2ccc(O)c(OC)c2)CC1	Pf growth 48h 12µM
